Reference: PubChem BioAssay (NCI)
This is part of a sample that, as a whole, favours compounds with a hit. Of some 79,000 tested, about 15% had one in any assay. Activity calls are given as the source filed them. No stated cut-off is given here; in the data, active means growth inhibition above about 70%; inactive means the rest.

How the values were obtained:
[1] = NCI Yeast Anticancer Drug Screen. Data for the rad52 strain (AID 147);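 further: 0% = growth of vehicle-treated control cultures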; conditions: S. cerevisiae rad52 mutant growth inhibition, active compounds read high
How it was run: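 Growth of repair-deficient yeast cells was compared between compound-treated and vehicle-treated cultures to give percent inhibition.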

[2] = NCI Yeast Anticancer Drug Screen. Data for the wt1 strain (AID 149);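 further: 0% = growth of vehicle-treated wt1 cultures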; conditions: S. cerevisiae wt1 strain (SPY 50644) growth inhibition, active compounds read high
How it was run: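 Measured: growth of wt1 yeast under compound versus vehicle treatment, reported as inhibition.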

[3] = NCI Yeast Anticancer Drug Screen. Data for the rad50EPP+ strain (AID 151);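 further: 0% = growth of vehicle-treated control cultures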; conditions: S. cerevisiae rad50 mutant strain, active compounds read high
How it was run: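 Measured: growth inhibition of rad50EPP+ yeast. Reference: vehicle-treated controls. Screen uses strains with defined genetic alterations in DNA damage repair or cell cycle control.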

[4] = NCI Yeast Anticancer Drug Screen. Data for the mgt1 strain (AID 153); conditions: S. cerevisiae mgt1 mutant growth inhibition, active compounds read high
How it was run: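 Compounds were applied to mgt1 mutant yeast, and growth was then compared against vehicle-treated control cultures to give percent inhibition.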

[5] = NCI Yeast Anticancer Drug Screen. Data for the rad50 strain (AID 155);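 further: 0% = growth of vehicle-only cultures of the same strain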; conditions: S. cerevisiae rad50 strain growth inhibition, active compounds read high
How it was run: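 Growth of the mutant yeast was measured after compound exposure and referenced to vehicle-treated cultures.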

[6] = NCI Yeast Anticancer Drug Screen. Data for the mec2-1 strain (AID 157); conditions: S. cerevisiae mec2-1 strain, active compounds read high
How it was run: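 Compounds were applied to mec2-1 yeast cells. Their growth was then compared with that of vehicle-treated cultures to give growth inhibition.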

[7] = NCI Yeast Anticancer Drug Screen. Data for the rad14 strain (AID 159);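 further: 0% = growth of vehicle-treated control cultures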; conditions: S. cerevisiae rad14 strain growth inhibition, active compounds read high
How it was run: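 Here, inhibition of yeast growth was measured after compound exposure, using a strain with a genetic defect in DNA damage repair and vehicle-treated cultures as the reference.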

[8] = NCI Yeast Anticancer Drug Screen. Data for the sgs1 mgt1 strain (AID 161);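 further: 0% = growth of cultures given vehicle only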; conditions: S. cerevisiae sgs1 mgt1 strain, active compounds read high
How it was run: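 Growth of a repair-deficient yeast mutant was monitored after compound treatment and expressed as inhibition relative to vehicle-treated cultures.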

[9] = NCI Yeast Anticancer Drug Screen. Data for the CLN2oe strain (AID 163);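 further: 0% = growth of vehicle-only control cultures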; conditions: S. cerevisiae CLN2oe strain, active compounds read high
How it was run: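 Cells of an engineered yeast line with disturbed cell-cycle regulation are treated with compound. Inhibition of growth is then calculated relative to the vehicle-treated reference.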

[10] = NCI Yeast Anticancer Drug Screen. Data for the cln2 rad14 strain (AID 165);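 further: 0% = growth equal to vehicle treated cultures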; conditions: S. cerevisiae cln2 rad14 strain, active compounds read high
How it was run: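 Strain: cln2 rad14 yeast, altered in cell cycle control and DNA damage repair. Read-out: growth inhibition vs vehicle.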

[11] = NCI Yeast Anticancer Drug Screen. Data for the bub3 strain (AID 167); conditions: S. cerevisiae bub3 mutant strain, active compounds read high
How it was run: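 Whole-cell yeast assay. The mutant strain was incubated with compounds, and growth inhibition was determined by comparison with vehicle-treated cells.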

[12] = NCI Yeast Anticancer Drug Screen. Data for the wt2 strain (AID 169);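 further: 0% = growth of vehicle-treated yeast cultures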; conditions: S. cerevisiae wt2 strain growth inhibition, active compounds read high
How it was run: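 Growth of compound-treated yeast is measured and expressed as inhibition relative to vehicle-only controls.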

[13] = NCI Yeast Anticancer Drug Screen. Data for the mlh1 strain (AID 171);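 further: 0% = growth of vehicle-treated control cultures of the same strain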; conditions: S. cerevisiae mlh1 strain growth inhibition, active compounds read high
How it was run: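 Test agents were incubated with yeast bearing a defined DNA damage repair or cell cycle control alteration; values are growth inhibition normalised to vehicle-treated cultures.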

[14] = NCI Yeast Anticancer Drug Screen. Data for the sgs1 strain (AID 173);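 further: 0% = growth of vehicle-only control cultures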; conditions: S. cerevisiae sgs1 mutant, active compounds read high
How it was run: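 Strain with an altered DNA repair or cell cycle pathway exposed to compound. Growth then measured. Value = inhibition versus vehicle control.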

[15] = NCI Yeast Anticancer Drug Screen. Data for the mlh1 rad18 strain (AID 175); conditions: S. cerevisiae mlh1 rad18 strain growth inhibition, active compounds read high
How it was run: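 A repair-deficient yeast strain is exposed to test compound, and growth is scored relative to vehicle-treated controls.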

[16] = NCI Yeast Anticancer Drug Screen. Data for the rad18 strain (AID 177); conditions: S. cerevisiae rad18 mutant growth inhibition, active compounds read high
How it was run: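 DNA-repair-defective yeast; compound treatment; growth inhibition scored against vehicle.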

[17] = at 5.0 µM (retest, dose inferred, filed as 0.5)
[18] = at 50.0 µM (retest, dose inferred, filed as 5.0)

Measured: growth inhibition

CS(=O)(=O)SCc1ccc([N+](=O)[O-])cc1
active: [1]; at 11.0 µM 90% | [1]; at 33.0 µM 99% | [1]; at 100.0 µM 97% | [2]; at 33.0 µM 99% | [2]; at 100.0 µM 98% | [3]; at 11.0 µM 97% | [3]; at 33.0 µM 99% | [3]; at 100.0 µM 97% | [4]; at 33.0 µM 99% | [4]; at 100.0 µM 98% | [5]; at 11.0 µM 97% | [5]; at 33.0 µM 99% | [5]; [18] 93% | [5]; at 50.0 µM 97.9% | [5]; at 100.0 µM 97% | [6]; at 11.0 µM 85% | [6]; at 33.0 µM 99% | [6]; [18] 96% | [6]; at 50.0 µM 98% | [6]; at 100.0 µM 97% | [7]; at 33.0 µM 99% | [7]; at 100.0 µM 97% | [8]; [18] 95% | [8]; at 50.0 µM 98.1% | [9]; at 33.0 µM 98% | [9]; at 100.0 µM 97% | [10]; [18] 94% | [10]; at 50.0 µM 96.5% | [11]; at 11.0 µM 97% | [11]; at 33.0 µM 99% | [11]; [18] 94% | [11]; at 50.0 µM 98.8% | [11]; at 100.0 µM 96% | [12]; at 33.0 µM 99% | [12]; at 100.0 µM 97% | [13]; at 11.0 µM 70% | [13]; at 33.0 µM 99% | [13]; at 100.0 µM 97% | [14]; at 11.0 µM 97% | [14]; at 33.0 µM 99% | [14]; at 100.0 µM 97% | [15]; [18] 93% | [15]; at 50.0 µM 98% | [16]; at 11.0 µM 90% | [16]; at 33.0 µM 99% | [16]; at 100.0 µM 97%
inactive: [1]; at 1.2 µM 7% | [1]; at 3.7 µM 30% | [2]; at 1.2 µM -5% | [2]; at 3.7 µM 1% | [2]; at 11.0 µM 38% | [3]; at 1.2 µM 8% | [3]; at 3.7 µM 57% | [4]; at 1.2 µM -2% | [4]; at 3.7 µM -4% | [4]; at 11.0 µM 61% | [5]; at 1.2 µM 1% | [5]; at 3.7 µM 41% | [5]; [17] 20% | [6]; at 1.2 µM 3% | [6]; at 3.7 µM 4% | [6]; [17] -25% | [7]; at 1.2 µM 5% | [7]; at 3.7 µM 18% | [7]; at 11.0 µM 69% | [8]; [17] -11% | [9]; at 1.2 µM -2% | [9]; at 3.7 µM 7% | [9]; at 11.0 µM 57% | [10]; [17] -35% | [11]; at 1.2 µM 6% | [11]; at 3.7 µM 40% | [11]; [17] 51% | [12]; at 1.2 µM -1% | [12]; at 3.7 µM -3% | [12]; at 11.0 µM 69% | [13]; at 1.2 µM 6% | [13]; at 3.7 µM 14% | [14]; at 1.2 µM -3% | [14]; at 3.7 µM 39% | [15]; [17] -31% | [16]; at 1.2 µM 7% | [16]; at 3.7 µM 29%
